This note sets out measurements from PubChem BioAssay.

Assay [1] can be described thus: small molecules captured by biotinylated probe aFSTL3 – biochemical, small-molecule microarray, fluorescence 635/667, stem cell growth factor project, primary screen (AID 1064).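 Note: measures binding of the biotinylated anti-FSTL3 antibody to printed compounds.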 To be noted: higher = more signal.
Assay [2] can be described thus: binders from COS7 lysate, DM2A8 probe, primary screen, torsin A project, cell lysate, small-molecule microarray, fluorescence 635/667 (AID 1065). To be noted: higher = more signal, COS7 lysate expressing mutant human TOR1A.
Assay [3] in a line: small molecules captured by biotinylated probe aFGF2 – biochemical, small-molecule microarray, fluorescence 635/667, stem cell growth factor project, primary screen (AID 1067).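 Note: measures binding of biotinylated aFGF2 protein to printed compounds on slides; z-score merges feature fluorescence and signal-to-noise across triplicate slides.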 To be noted: higher = more signal.
A short description of assay [4]: small molecules captured by biotinylated probe aFGF10 – biochemical, small-molecule microarray, fluorescence 635/667, stem cell growth factor project, primary screen (AID 1071).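 Note: score merges 667 nm spot intensity and signal to noise from triplicate slides.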 The conditions noted are these: higher = more signal.
Assay [5] addresses Neurogenic locus notch homolog protein 2 (Homo sapiens) (UniProt Q04721). The assay can be described thus: small molecules binding Notch2 protein – biochemical, small-molecule microarray, 635 nm fluorescence, stem cell growth factors, primary screen (AID 1073). The conditions noted are these: higher = more signal.
Assay [6] deals with Pro-neuregulin-1, membrane-bound isoform (Homo sapiens) (UniProt Q02297). The assay can be described thus: small molecules binding neuregulin-1 protein – biochemical, small-molecule microarray, fluorescence 635/667, psychiatric disease protein project, primary screen (AID 1075).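 Note: score combines 667 nm spot fluorescence with signal to noise.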 The conditions noted are these: NRG1 binding, 635 nm fluorescence, higher = more signal.
Pro-neuregulin-1, membrane-bound isoform (Homo sapiens), sequence (Q02297 whole entry, looked up, the tested form may be a part, canonical isoform): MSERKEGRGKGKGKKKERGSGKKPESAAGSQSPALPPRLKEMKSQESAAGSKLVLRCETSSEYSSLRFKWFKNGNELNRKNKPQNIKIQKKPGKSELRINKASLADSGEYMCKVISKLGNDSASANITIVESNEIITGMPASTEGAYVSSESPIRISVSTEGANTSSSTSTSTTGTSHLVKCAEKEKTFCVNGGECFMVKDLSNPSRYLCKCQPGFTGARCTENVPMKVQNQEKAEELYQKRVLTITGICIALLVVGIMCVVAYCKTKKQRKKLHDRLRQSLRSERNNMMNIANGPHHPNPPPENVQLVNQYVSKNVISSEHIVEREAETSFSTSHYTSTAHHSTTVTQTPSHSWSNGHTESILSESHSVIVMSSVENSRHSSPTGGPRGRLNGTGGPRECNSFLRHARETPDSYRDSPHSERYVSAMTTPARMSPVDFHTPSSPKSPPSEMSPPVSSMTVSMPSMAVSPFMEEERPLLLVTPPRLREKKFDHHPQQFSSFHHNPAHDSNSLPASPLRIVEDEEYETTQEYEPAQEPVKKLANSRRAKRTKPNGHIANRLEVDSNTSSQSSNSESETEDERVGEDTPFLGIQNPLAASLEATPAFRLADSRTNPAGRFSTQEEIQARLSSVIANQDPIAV
Assay [7] deals with Neuregulin-1 EGF-like domain. Kind of assay: small molecules binding NRG1 EGF domain – biochemical, small-molecule microarray, 635 nm fluorescence, primary screen (AID 1081).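 Note: binding of the protein to compounds printed on small-molecule microarray slides.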 To be noted: higher = more signal.
A short description of assay [8]: FRG1 expression reporter modulators in myotubes – cell-based, C2C12 myotubes, firefly/Renilla luciferase, luminescence, FRG1 inhibition for FSHD, primary screen (AID 1084). To be noted: FRG1 promoter luciferase, higher = more signal, called active from +8 up or from −8 down.
Assay [9] is described as follows: small molecules captured by biotinylated probe aFST – biochemical, small-molecule microarray, fluorescence 635/667, stem cell growth factor project, primary screen (AID 1086).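 Note: score merges 667 nm fluorescence with signal-to-noise of each printed compound spot.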 To be noted: higher = more signal.
Assay [10] can be described thus: binders of probe aHhip on microarray, primary screen, stem cell growth factor project, biochemical, small-molecule microarray, fluorescence 635/667 (AID 1087).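 Note: score merges spot fluorescence at 667nm with spot signal to noise ratio.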 The conditions noted are these: higher = more signal.
Assay [11] has as its system PRMT1 (protein arginine N-methyltransferase 1). Kind of assay: small molecules binding arginine methyltransferase PRMT1 – biochemical, small-molecule microarray, 635 nm fluorescence, primary screen (AID 1088).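 Note: binding of Prmt1 protein to compounds spotted on small-molecule microarray slides.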 To be noted: higher = more signal.
Assay [12] in a line: growth effects on S. cerevisiae YJM789 – YJM789 clinical isolate, OD600, 24 h, basal, primary screen (AID 1089).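 Note: growth of clinical yeast isolate S. cerevisiae YJM 789 seeded 1000 cells per well; test concentration not given here.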 To be noted: higher = more signal, called active from +8 up or from −8 down.
A short description of assay [13]: S. pombe growth modifiers, basal conditions – strain 972, OD600, 24 h, no modulator, primary screen (AID 1090).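 Note: basal condition with compound alone and no growth modifier present; test concentration not given here.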 The conditions noted are these: S. pombe 972 growth, higher = more signal, called active from +8 up or from −8 down.
A short description of assay [14]: budding yeast growth modifiers under rapamycin – strain BY4716, OD600, 96 h, primary screen (AID 1091). Note: test concentration not given here. To be noted: S. cerevisiae BY4716 + rapamycin, higher = more signal, called active from +8 up or from −8 down.
Assay [15] concerns the target Torsin-1A-interacting protein 2 (Homo sapiens) (UniProt Q8NFQ8). Kind of assay: small molecules binding lysate-expressed LULL1 – cell lysate, human LULL1 lysate, 635/667 nm fluorescence, primary screen (AID 1092).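 Note: probe is lysate of COS7 cells overexpressing human LULL1; score merges per-feature 667 nm fluorescence with signal-to-noise.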 To be noted: small-molecule microarray, hLULL1 lysate binding, 635 nm fluorescence; higher = more signal.
Assay [16] is described as follows: optical density change of DRC41 E. coli – strain DRC41, OD650, 24 h, E. coli filamentation project, primary screen (AID 1093).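 Note: MC1000 strain lacking acrAB efflux and sulA so SOS filamentation is blocked; test concentration not given here.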 The conditions noted are these: E. coli DRC41 growth, higher = more signal, called active from +8 up or from −8 down.
Assay [17] can be described thus: probe aLefty2 binding to arrayed compounds – biochemical, biotinylated probe, 635/667 nm fluorescence, primary screen (AID 1094).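 Note: score merges spot fluorescence near 667 nm with spot signal-to-noise ratio.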 The conditions noted are these: small-molecule microarray, higher = more signal.
Assay [18] has as its system Noggin (protein binding on small-molecule microarray). The assay can be described thus: small molecules binding Noggin protein – biochemical, 635/667 nm fluorescence, primary screen (AID 1095).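 Note: score merges 667 nm feature fluorescence with signal to noise over triplicate slides.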 To be noted: 635 nm fluorescence, higher = more signal.
Assay [19] addresses Neurogenic locus notch homolog protein 3 (Homo sapiens) (UniProt Q9UM47). The assay can be described thus: small molecules binding NOTCH3 protein – biochemical, 635/667 nm fluorescence, primary screen (AID 1096). The conditions noted are these: small-molecule microarray, 635 nm fluorescence, higher = more signal.
A short description of assay [20]: probe aEGFR binding to arrayed compounds – biochemical, biotinylated probe, 635/667 nm fluorescence, primary screen (AID 1097).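 Note: probe is a biotinylated anti-EGFR antibody binding compounds printed on slides; score combines fluorescence near 667 nm and signal to noise of each spot.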 The conditions noted are these: small-molecule microarray, higher = more signal.

Activity calls are given as the source filed them.

Neurogenic locus notch homolog protein 2 (Homo sapiens), sequence (Q04721 whole entry, looked up, canonical isoform): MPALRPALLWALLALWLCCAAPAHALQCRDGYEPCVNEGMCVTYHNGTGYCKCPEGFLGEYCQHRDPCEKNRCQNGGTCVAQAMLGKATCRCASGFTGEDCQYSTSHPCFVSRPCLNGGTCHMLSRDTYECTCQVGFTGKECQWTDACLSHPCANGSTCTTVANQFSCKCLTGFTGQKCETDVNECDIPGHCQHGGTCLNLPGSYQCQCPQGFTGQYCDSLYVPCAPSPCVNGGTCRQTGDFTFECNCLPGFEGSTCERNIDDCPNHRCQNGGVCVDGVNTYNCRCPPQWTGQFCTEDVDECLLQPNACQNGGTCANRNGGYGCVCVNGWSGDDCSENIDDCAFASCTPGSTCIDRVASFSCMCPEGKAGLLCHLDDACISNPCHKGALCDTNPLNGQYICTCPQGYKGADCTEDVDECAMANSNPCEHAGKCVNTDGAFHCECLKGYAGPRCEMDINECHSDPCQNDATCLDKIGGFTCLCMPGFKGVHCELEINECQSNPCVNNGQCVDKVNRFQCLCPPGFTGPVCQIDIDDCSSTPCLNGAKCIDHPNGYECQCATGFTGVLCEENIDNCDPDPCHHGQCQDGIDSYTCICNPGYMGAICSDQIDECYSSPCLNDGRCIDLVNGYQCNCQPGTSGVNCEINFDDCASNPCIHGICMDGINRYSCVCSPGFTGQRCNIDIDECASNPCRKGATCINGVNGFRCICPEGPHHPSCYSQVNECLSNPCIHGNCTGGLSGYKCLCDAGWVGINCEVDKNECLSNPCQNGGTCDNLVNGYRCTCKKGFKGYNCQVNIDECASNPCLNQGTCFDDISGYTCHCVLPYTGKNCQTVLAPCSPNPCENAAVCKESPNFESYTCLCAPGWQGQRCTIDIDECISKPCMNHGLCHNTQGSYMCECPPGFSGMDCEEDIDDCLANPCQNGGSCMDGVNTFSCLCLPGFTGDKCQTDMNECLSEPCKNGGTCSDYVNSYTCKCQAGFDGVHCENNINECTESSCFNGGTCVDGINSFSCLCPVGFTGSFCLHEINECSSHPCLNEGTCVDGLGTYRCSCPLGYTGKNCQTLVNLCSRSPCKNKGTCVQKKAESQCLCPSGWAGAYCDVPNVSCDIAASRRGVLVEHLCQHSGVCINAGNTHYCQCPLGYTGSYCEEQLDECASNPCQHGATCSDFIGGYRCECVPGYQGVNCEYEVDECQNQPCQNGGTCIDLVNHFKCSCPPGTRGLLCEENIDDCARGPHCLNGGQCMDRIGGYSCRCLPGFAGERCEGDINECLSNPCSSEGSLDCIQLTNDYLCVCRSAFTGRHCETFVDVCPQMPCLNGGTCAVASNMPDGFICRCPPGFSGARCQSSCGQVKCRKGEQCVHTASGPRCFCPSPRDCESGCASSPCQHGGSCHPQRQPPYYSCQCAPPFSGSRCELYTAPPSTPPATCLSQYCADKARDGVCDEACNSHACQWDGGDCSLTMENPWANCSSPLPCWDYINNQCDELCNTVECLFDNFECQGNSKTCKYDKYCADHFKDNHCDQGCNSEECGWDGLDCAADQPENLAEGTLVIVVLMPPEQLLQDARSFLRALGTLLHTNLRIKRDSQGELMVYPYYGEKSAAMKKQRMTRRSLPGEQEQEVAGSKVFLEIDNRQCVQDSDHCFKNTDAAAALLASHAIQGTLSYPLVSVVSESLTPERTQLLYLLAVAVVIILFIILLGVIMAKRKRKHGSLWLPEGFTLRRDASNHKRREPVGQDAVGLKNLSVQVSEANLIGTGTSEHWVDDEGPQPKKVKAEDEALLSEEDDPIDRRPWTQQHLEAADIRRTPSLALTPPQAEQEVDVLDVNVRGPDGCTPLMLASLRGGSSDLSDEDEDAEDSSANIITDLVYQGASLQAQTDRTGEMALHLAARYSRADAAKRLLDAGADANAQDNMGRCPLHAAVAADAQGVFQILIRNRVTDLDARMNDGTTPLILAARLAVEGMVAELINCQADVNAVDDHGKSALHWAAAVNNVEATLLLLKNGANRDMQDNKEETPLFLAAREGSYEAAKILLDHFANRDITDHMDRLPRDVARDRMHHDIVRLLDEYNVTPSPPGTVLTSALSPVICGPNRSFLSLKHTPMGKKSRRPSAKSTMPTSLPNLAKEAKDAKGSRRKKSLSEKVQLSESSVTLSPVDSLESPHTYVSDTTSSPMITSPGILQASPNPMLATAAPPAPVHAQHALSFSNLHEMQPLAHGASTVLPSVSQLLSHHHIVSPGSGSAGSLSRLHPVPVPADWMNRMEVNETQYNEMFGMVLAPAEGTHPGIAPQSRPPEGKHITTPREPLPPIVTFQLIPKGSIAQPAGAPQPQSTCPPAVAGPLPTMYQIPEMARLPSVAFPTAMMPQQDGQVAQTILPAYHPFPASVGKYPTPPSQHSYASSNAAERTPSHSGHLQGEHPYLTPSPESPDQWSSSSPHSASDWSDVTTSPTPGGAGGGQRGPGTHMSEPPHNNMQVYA
Torsin-1A-interacting protein 2 (Homo sapiens), sequence (Q8NFQ8 whole entry, looked up): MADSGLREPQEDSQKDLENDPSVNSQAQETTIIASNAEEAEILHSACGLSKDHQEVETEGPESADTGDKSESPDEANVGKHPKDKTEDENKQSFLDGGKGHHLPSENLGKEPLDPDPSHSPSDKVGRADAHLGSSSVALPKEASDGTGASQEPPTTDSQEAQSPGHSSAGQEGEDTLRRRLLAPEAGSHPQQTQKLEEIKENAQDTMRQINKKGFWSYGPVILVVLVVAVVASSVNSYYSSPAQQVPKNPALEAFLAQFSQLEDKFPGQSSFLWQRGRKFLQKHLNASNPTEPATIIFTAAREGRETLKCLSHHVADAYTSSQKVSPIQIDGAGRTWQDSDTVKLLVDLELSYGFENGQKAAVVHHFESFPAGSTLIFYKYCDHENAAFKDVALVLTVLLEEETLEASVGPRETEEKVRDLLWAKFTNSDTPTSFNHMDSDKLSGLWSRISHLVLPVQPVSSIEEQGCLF

`Cc1ccc(S[C@]2(C(=O)NCC(F)(F)F)CC(=O)N(Cc3ccccc3C(F)(F)F)[C@@H]2c2ccc(CO)cc2I)cc1`: the composite z-score in assay [1] was 0.52; in assay [2] it was -0.893; in assay [3] it was -0.157; in assay [4], -0.954; in [5], -1.15; in [6], -0.12. The composite z-score in [7] was 0.124; in [9], -0.818; in assay [10], -0.236; in assay [11], -0.987; in assay [15] it was 0.779; in [17] it was -0.072. Further, the composite z-score is -0.859 in assay [18], -1.45 in assay [19] and -0.254 in assay [20]. The z-score in assay [8] is -1.24 (inactive); in [12], -1.54 (inactive); in [13] it was -2.79 (inactive); in [14], 1.65 (inactive); in assay [16] it was 0.625 (inactive).
Turning to `CCOC(=O)C1=CC[C@@H](c2ccc(OCc3ccccc3)c(OC)c2)N(S(=O)(=O)c2ccc(C)cc2)[C@H]1c1ccc(SC)cc1`, the composite z-score turned out to be 0.152 in [1]; 0.718 in [2]; 0.162 in assay [3]; 1.02 in [4]; 1.54 in [5]; 0.876 in assay [6]. Further, the composite z-score is 1.11 in [7]; 1.67 in [9]; 0.245 in assay [10]; 1.1 in assay [11]; 3.21 in assay [15]; 0.347 in assay [17]. For the same compound, the figures for the composite z-score in assay [18], in [19] and in assay [20] were 0.257, 1.12 and 0.206, respectively. The z-score in [8] is -0.895 (inactive); in [12], -0.448 (inactive); in assay [13], 0.236 (inactive); in assay [14], 1.94 (inactive); in assay [16] it was -0.628 (inactive).
On to `O=C1NC(=O)C2C1C=CC(C(O)CCc1ccccc1)N2Nc1ccc(Cl)cc1Cl` (stereo not given), for which the composite z-score in assay [1] amounted to 1.18; in [2] it was 1.42; in assay [3] it was 0.153; in assay [4], 0.229; in [5], 1.39; in assay [6] it was 1.34. Also, the composite z-score in [7] is 1.1; in assay [9], 1.55; in assay [10] it was 0.011; in [11] it was 0.23; in assay [15], 2.73; in [17], 0.379. For the same compound, the composite z-score in assay [18] is -0.839; in [19], -0.0822; in assay [20] it was 0.0122. The z-score in assay [8] was 1.19 (inactive); in assay [12] it was -0.455 (inactive); in [13], -2.05 (inactive); in assay [14], 0.0242 (inactive); in [16], -0.748 (inactive).
Turning to `CCCCCCCCCCC(O)C1C=CC2C(=O)N(C)C(=O)C2N1Nc1ccc([N+](=O)[O-])cc1[N+](=O)[O-]` (stereo not given), the composite z-score was -0.222 in assay [1]; -0.254 in [2]; 0.0772 in assay [3]; 0.131 in [4]; 1.55 in [5]; 1.12 in [6]. The composite z-score in assay [7] was 0.975; in assay [9] it was 0.839; in [10], -0.0994; in assay [11], 0.195; in assay [15] it was 3.02; in assay [17] it was 0.379. The composite z-score in assay [18] is -0.894; in assay [19], 1.1; in assay [20], 0.153. The z-score was 0.262 (inactive) in [8]; 0.766 (inactive) in assay [12]; 0.637 (inactive) in assay [13]; 1.35 (inactive) in assay [14]; -1.68 (inactive) in assay [16].
In the case of `C=CC[C@]1(C(=O)NCCN2CCOCC2)N=C(c2ccc(OCCCO)cc2)O[C@H]1c1ccccc1CN=[N+]=[N-]`, the composite z-score in assay [1] was 0.442; in assay [2], 1.46; in assay [3], -0.0078; in assay [4], 0.333; in [5], 0.837; in [6] it was 0.849. The composite z-score in assay [7] was found to be 1.23; in assay [9], 0.171; in assay [10], 0.0338; in assay [11], 1.4; in [15], 1.64; in assay [17], 0.298. Besides, the composite z-score in assay [18] was 0.641; in [19] it was -1.35; in assay [20], 0.159. Besides, the z-score in assay [8] is 1.81 (inactive); in [12], -0.0011 (inactive); in [13], -1.77 (inactive); in assay [14] it was -0.744 (inactive); in assay [16] it was 1.23 (inactive).
